According to ChEMBL document CHEMBL1157539, “Thousands of chemical starting points for antimalarial lead identification” (Nature, 2010):

Test system: Plasmodium falciparum
Test: GSK_TCMDC: Inhibition of Plasmodium falciparum 3D7 in whole red blood cells, using parasite LDH activity as an index of growth. Test compounds present at 2uM
Assay type: functional

| SMILES | Inhibition [%] |
| --- | --- |
| CCCCCCN1CCN(Cc2cccc(NC(=O)c3ccc(Cl)c(Cl)c3)c2)CC1.O=C(O)C(F)(F)F | 85 |
| CC(C)NCc1ccc(-c2ccc(-c3nc4cc(C(F)(F)F)ccc4[nH]3)s2)cc1.O=C(O)C(F)(F)F | 100 |
| CN(C)CC(O)C(c1ccccc1)c1cccc(Br)c1.Cl (stereo unspecified) | 98 |
| CCCCCn1c(Sc2ccc(C#N)c([N+](=O)[O-])c2)nnc1-c1ccc(Cl)cc1 | 88 |
| COc1ccc2nccc([C@@H](O)CN3CCC(NCc4ccc(OC)c(NC(C)=O)c4)CC3)c2c1 | 90 |
| Nc1nc(O)c2cc(CN(C=O)c3ccc(C(=O)N[C@@H](CCC(=O)O)C(=O)O)cc3)ccc2n1 | 93 |
| CC(C)(C)OC(=O)NCc1ccc(Nc2nnc(-c3cccc(C(=O)NCCC(c4ccccc4)c4ccccc4)c3)o2)cc1 | 100 |
| N#Cc1cccc(NC(=O)c2cccc(S(=O)(=O)NC3CCN(CC4CCCCC4)C3)c2)c1.O=C(O)C(F)(F)F (stereo unspecified) | 100 |
| CS(=O)(=O)O.NC1=NC(CCc2ccccc2)N(c2ccccc2)C(N)=N1 (stereo unspecified) | 94 |
| O=C(NCCCCN1CCN(c2cccc3ccccc23)CC1)c1ccc(NC(=O)c2ccc(Cl)cc2)cc1 | 100 |
| Cc1cc(C)c(NC(=O)N[C@H]2CCN(CCCCCNC(=O)/C=C/c3ccc(Cl)c(Cl)c3)C2)c(C)c1 | 91 |
| CC(C)(C)C1CCC(CC2=C(C(=O)O)c3ccccc3C2=O)CC1 (stereo unspecified) | 91 |
| FC(F)(F)c1ccc2[nH]ccc(=NN=Cc3cccnc3)c2c1 | 100 |
| FC(F)(F)c1ccc2[nH]ccc(=NN=Cc3ccccc3Cl)c2c1 | 100 |
| COc1ccc2nccc(N3CCC(SCCNCc4ccc5c(n4)NC(=O)CS5)C3)c2n1.Cl (stereo unspecified) | 95 |
| Cc1ccc(NC(=O)c2ccc(N3CCN(c4ccncc4)CC3)cc2)cc1F.O=C(O)C(F)(F)F | 100 |
| COc1ccc(COc2cc(NCCCN)nc3ccccc23)cc1 | 100 |
| CC(C)N1CCN(c2ccc(OCCCCN3CCN(c4cccc(Cl)c4Cl)CC3)cc2Cl)CC1.Cl | 89 |

| SMILES | Inhibition [%] |
| --- | --- |
| NC(=O)c1ccccc1Nc1nc(Nc2ccc(N3CCOCC3)cc2)ncc1[N+](=O)[O-].O=C(O)C(F)(F)F | 98 |
| N#Cc1ccc2[nH]cc(CN3CCC4(CC3)CN(CCNCc3ccccc3)C(=O)CO4)c2c1.O=C(O)C(F)(F)F | 98 |
| CC(C)Cc1c(O)nc(SCCN2CCOCC2)[nH]c1=O.Cl | 88 |
| CN(Cc1ccccc1)C1CCCN(c2cc(NC(=O)c3cccs3)ccn2)C1.O=C(O)C(F)(F)F (stereo unspecified) | 88 |
| CCC(C)OC(=O)C1=C(C)NC2=C(C(=O)CC(c3ccc(OC)c(OC)c3)C2)C1c1ccc(O)cc1 (stereo unspecified) | 100 |
| O=C(N[C@H]1CCN(CCc2ccc(O[C@H]3CCNC3)c(Br)c2)C1)c1ccc(Cl)c(Cl)c1.O=C(O)C(F)(F)F | 100 |
| CCNC(=O)N1CCc2ccc(Oc3nc(NCc4ccccc4OC)ncc3C)cc2CC1.O=C(O)C(F)(F)F | 83 |
| Cn1cc(-c2ccnc3[nH]c(-c4cccc(CNC5CCC(O)CC5)c4)cc23)cn1.O=C(O)C(F)(F)F (stereo unspecified) | 95 |
| O=C(Nc1ccc2c(c1)OCO2)c1cc(-c2cccnc2)nc2ccc(Cl)cc12 | 89 |
| Br.CC(C)c1ccc(OCCCON2C(=N)N=C(N)NC2(C)C)cc1 | 93 |
| Cl.Nc1c2c(nc3ccc(NC(=O)CCCCCc4ccccc4)cc13)CCCC2 | 100 |
| O=C(O)C(F)(F)F.O=S(=O)(NC1CCCCN(Cc2ccccc2O)C1)c1ccc(C(F)(F)F)cc1 (stereo unspecified) | 84 |
| Cl.N=C(N)NN=Cc1c2ccccc2c(Cl)c2ccc(Cl)cc12 | 98 |
| O=C(COc1ccccc1)N(Cc1ccc(-c2ccc(CNC3Cc4ccccc4C3)cc2)cc1)C1CCNCC1.O=C(O)C(F)(F)F | 100 |
| O=C(Nc1cccc(CN2CCCN(Cc3cccc(O)c3)CC2)c1)c1ccc(Cl)c(Cl)c1.O=C(O)C(F)(F)F | 100 |
| COc1ccccc1CN1CCC(NC(=O)c2ccc(-c3cccc(C(F)(F)F)c3)s2)CC1.O=C(O)C(F)(F)F | 85 |
| Cl.c1cc(COc2ccc(C3=NCCN3)cc2)nc(COc2ccc(C3=NCCN3)cc2)c1 | 100 |
| COc1ccc(Oc2ccc(-c3c(C)[nH]c(C)c(Cl)c3=O)cc2)cc1 | 97 |
